Our source for the growth values is PubChem BioAssay (NCI).

Each structure is given as a SMILES string. This is part of a sample that, as a whole, favours compounds with a hit. Of some 83,000 tested, about 20% had one in any assay.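 Step 1: grow cells in 96-well plates. Step 2: add test compound at a single concentration. Step 3: incubate 48 h. Step 4: record percent growth.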 Unmarked numbers belong to inactive results. Active and inactive are the calls of the source. How the source made its calls: active means growth percent below 10; inactive means the rest.

Holding throughout (assay): NCI-60 one-dose screen, 48 h (100 = growth as untreated, 0 = no growth, -100 = all killed)
What all share (conditions): 10 µM unless noted

In assay [1] the test system is DU-145 prostate.
The test system of assay [2] is K-562 leukemia.
Assay [3] relates to MALME-3M melanoma.
The subject of assay [4] is MDA-MB-231 breast.
Assay [5] deals with RXF 393 renal.
Assay [6] concerns SF-268 CNS.
The subject of assay [7] is SF-295 CNS.
The test system of assay [8] is SF-539 CNS.
For assay [9], the system named is UACC-257 melanoma.
The test system of assay [10] is M14 melanoma.
The test system of assay [11] is HCT-15 colon.
The test system of assay [12] is HT29 colon.
In assay [13] the test system is SNB-75 CNS.
Assay [14] has as its system SNB-19 CNS.
Assay [15] deals with U251 CNS.
Assay [16] deals with PC-3 prostate.
In assay [17] the test system is SK-MEL-5 melanoma.
Assay [18] relates to UACC-62 melanoma.
The subject of assay [19] is LOX IMVI melanoma.
The subject of assay [20] is SK-MEL-28 melanoma.

Consider `COC(=O)c1ccc2c(c1)C(=O)c1c-2n(CCCN)c(=O)c2cc([N+](=O)[O-])ccc12`, for which the growth in assay [1] is -100% (active); in [2] it was -100% (active); in assay [3], -96.9% (active); in assay [4], -100% (active); in [5] it was -87.5% (active); in assay [6], -87.2% (active). The growth is -77.4% (active) in [7]; -94.2% (active) in assay [8]; -96.1% (active) in [9]; -100% (active) in assay [10]; -96.1% (active) in assay [11]; -100% (active) in [12]. The growth was -99.2% (active) in assay [13]; -59.3% (active) in assay [14]; -100% (active) in assay [15]; -70.1% (active) in assay [16]; -100% (active) in assay [17]; -100% (active) in assay [18]. Besides, the growth in assay [19] and in assay [20] was -100% (active) throughout.

Take `COc1ccc(OC)c(-c2c(C#N)c(-c3cccs3)nc3c2c(-c2ccccc2)nn3-c2ccccc2)c1`: the growth in assay [1] is 111%; in assay [2], 106%; in [3], 106%; in [4] it was 105%; in assay [5] it was 109%; in assay [6], 97.4%. Also, the growth in assay [7] was 101%; in [8] it was 93.5%; in [9], 105%; in assay [10] it was 105%; in [11] it was 104%; in assay [12], 97.4%. Further, the growth is 89% in [13]; 96.6% in assay [14]; 100% in [15]; 93.5% in assay [16]; 102% in [17]; 90.2% in assay [18]. The growth in assay [19] is 104%; in assay [20], 107%.

For the compound `CC(C)CCC[C@@H](C)[C@H]1CC[C@H]2[C@@H]3CC=C4C[C@@H](C(C(=O)O)C(=O)O)CC[C@]4(C)[C@H]3CC[C@]12C`, the growth in assay [1] is -83.5% (active); in assay [2], -48.3% (active); in assay [3], -43% (active); in assay [4] it was -28.2% (active); in [5], -49.8% (active); in [6], -24.6% (active). Moreover, the growth was -61.2% (active) in [7]; -27.3% (active) in assay [8]; -49.8% (active) in assay [9]; -72.9% (active) in assay [10]; -6.36% (active) in [11]; -35.1% (active) in [12]. Also, the growth is -61.1% (active) in assay [13]; 18.6% in assay [14]; -46.8% (active) in assay [15]; -5.95% (active) in assay [16]; -96% (active) in [17]; -53.4% (active) in [18]. Further, the values for the growth in [19] and in assay [20] were -29.3% (active) and -49.6% (active), respectively.

Regarding `CC(C)N1CN2C(=S)NC3C2N(C1)C(=S)N3C` (stereo not given), the growth in assay [1] is 104%; in assay [2], 102%; in [3] it was 105%; in [4], 110%; in assay [5] it was 105%; in [6] it was 96%. The growth in [7] was 98%; in assay [8], 109%; in assay [9] it was 95%; in [10], 105%; in [11], 105%; in [12], 92.4%. The growth is 85.5% in assay [13]; 100% in assay [14]; 101% in assay [15]; 98% in [16]; 97.9% in assay [17]; 96.6% in [18]. Also, the growth in assay [19] was 98.9%; in [20], 114%.

Take `N#Cc1c(-c2ccccc2)cc(-c2ccccc2)n(CCCCCC(=O)Nc2ccccc2N)c1=O`: the growth in assay [1] was 72.6%; in [2], 46.3%; in assay [3], 76.8%; in assay [4] it was 64.1%; in assay [5] it was 39%; in [6], 64.3%. The growth is 95.9% in assay [7]; 72.9% in assay [8]; 78.6% in assay [9]; 80.1% in assay [10]; 51.7% in [11]; 43.7% in assay [12]. For the same compound, the growth was 32.2% in assay [13]; 68.2% in [14]; 61.2% in [15]; 43.7% in [16]; 21.2% in [17]; 65.5% in assay [18]. For the same compound, the growth is 26.2% in assay [19] and 80.5% in assay [20].

In the case of `Clc1ccc(Sc2cnc(-c3ccccc3)o2)cc1`, the growth in assay [1] is 104%; in assay [2], 98.2%; in assay [3], 102%; in assay [4], 97.2%; in assay [5], 115%; in assay [6], 93.5%. For the same compound, the growth in assay [7] was 97.4%; in assay [8], 96%; in [9], 93.6%; in assay [10] it was 107%; in [11], 103%; in assay [12], 105%. The growth in assay [13] is 92.6%; in assay [14] it was 88.4%; in [15], 91.4%; in [16], 104%; in [17], 97.8%; in [18] it was 102%. The growth in assay [19] was 97.3%; in assay [20], 102%.

As for `C=CC(=O)NCc1ccc(Nc2nccc(-c3ccc(N4CCCC4)c(C#N)c3)n2)cc1`, the growth is 46.3% in assay [1]; 21% in assay [2]; 44.9% in assay [3]; 75.6% in assay [4]; -1.91% (active) in assay [5]; 49.7% in [6]. The growth in assay [7] was 22.9%; in assay [8], 28%; in assay [9], 39.8%; in assay [10] it was 36.1%; in [11], 19.7%; in assay [12], 7.08% (active). Moreover, the growth in [13] is 20.3%; in assay [14], 58.6%; in assay [15] it was 38.1%; in assay [16], 32.4%; in assay [17], 35.7%; in assay [18] it was 33.8%. The growth was 47.2% in assay [19] and 45.5% in assay [20].
